43 compounds from ChEMBL document CHEMBL3988442, “University of Dundee, Small-Polar-MMV Screening Library” (2021) can be followed below.

SMILES strings stand for the structures.

Experiment [1] addresses T1, Aspartate--tRNA(Asp/Asn) ligase (Mycobacterium tuberculosis (strain ATCC 25618 / H37Rv)) (UniProt P9WFW3).
T1 sequence (whole entry): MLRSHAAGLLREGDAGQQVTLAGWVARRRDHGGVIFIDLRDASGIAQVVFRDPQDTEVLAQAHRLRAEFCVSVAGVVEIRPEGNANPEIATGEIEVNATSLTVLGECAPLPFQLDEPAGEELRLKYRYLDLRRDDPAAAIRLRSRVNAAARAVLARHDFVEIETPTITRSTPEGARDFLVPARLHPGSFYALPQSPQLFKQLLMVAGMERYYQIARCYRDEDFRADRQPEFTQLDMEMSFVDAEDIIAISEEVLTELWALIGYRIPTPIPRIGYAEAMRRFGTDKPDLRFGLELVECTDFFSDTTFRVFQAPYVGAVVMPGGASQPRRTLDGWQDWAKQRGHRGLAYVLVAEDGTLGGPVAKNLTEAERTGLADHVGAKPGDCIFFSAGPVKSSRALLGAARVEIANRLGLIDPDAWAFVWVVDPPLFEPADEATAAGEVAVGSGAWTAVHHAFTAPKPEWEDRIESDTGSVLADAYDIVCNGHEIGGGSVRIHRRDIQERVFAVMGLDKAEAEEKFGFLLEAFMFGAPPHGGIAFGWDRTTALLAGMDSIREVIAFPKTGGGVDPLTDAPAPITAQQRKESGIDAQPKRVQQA
The experiment can be described thus: Assay for Asp RNA synthetase-1 from Mycobacterium tuberculosis. The experiment is classed as functional. Set-up: scale not given: direction of the effect not stated beside the values. As to conditions: 30 µM.

Experiment [2] has as its target Shiga toxin 2 (Escherichia coli O157:H7) (UniProt P09385+P09386). The experiment can be described thus: E. coli 0.157:H7 Shiga Toxin SOP - stx2 screening assay. The experiment is classed as functional. Also noted: scale not given: direction of the effect not stated beside the values. As to conditions: 30 µM.

On to `O=C(c1ccc2[nH]ccc2c1)N1CCn2cnc(COCC3CC3)c2C1`, for which the Percent Effect in experiment [1] was 7.07%; in experiment [2], -13.5%.

Consider `Cc1cc(CC(=O)N2CCCC2c2nc(C(C)C)no2)on1` (stereo unspecified), for which the figures for the Percent Effect in experiment [1] and in experiment [2] were -3.79% and 8.6%, respectively.

With `Cc1cccc(C(=O)NC2CCN(c3cnn(C)c3)C2=O)n1` (stereo unspecified), the Percent Effect in experiment [1] was 2.04%; in experiment [2] it was -29.9%.

With `O=C(NCC1CCOC1)Nc1ccc(OCC(F)(F)F)nc1` (stereo unspecified), the values for the Percent Effect in experiment [1] and in experiment [2] were -1.61% and -28.7%, respectively.

In the case of `CC(C(=O)NCc1ccnc(N2CCCC2)c1)n1cncn1` (stereo unspecified), the results for the Percent Effect in experiment [1] and in experiment [2] were -2.83% and 27.3%, respectively.

Turning to `CC(=O)N1CCCN(C(=O)c2cnc3n[nH]c(C)c3c2)CC1`, the Percent Effect in experiment [1] is -0.871%; in experiment [2], 19.4%.

Consider `CCOCC(O)CN1CCN(C(=O)c2cnc3n[nH]c(C)c3c2)CC1` (stereo unspecified), for which the Percent Effect in experiment [1] was 1.04%; in experiment [2], 30.1%.

In the case of `CNC(=O)CCCNCc1c(C)nn(C)c1N(C)C`, the Percent Effect is 2.12% in experiment [1] and -15.3% in experiment [2].

For the compound `O=S(=O)(N1CCCCC1)N1CCc2nc(C3CCNCC3)ncc2C1`, the values for the Percent Effect in experiment [1] and in experiment [2] were -1.74% and 13.4%, respectively.

Consider `Cc1ccc(NC2CCN(C(=O)c3cc[nH]n3)CC2)nn1`, for which the Percent Effect was -1.83% in experiment [1] and 18.1% in experiment [2].

Take `CN1CC(=O)N(c2ccsc2)CC12CCN(S(C)(=O)=O)C2` (stereo unspecified): the figures for the Percent Effect in experiment [1] and in experiment [2] were -0.605% and 0.893%, respectively.

Consider `O=C(O)CCc1cccc(C2CCCN2Cc2ccc(F)c(F)c2)n1` (stereo unspecified), for which the Percent Effect in experiment [1] was -0.372%; in experiment [2], 2.71%.

With `Cc1nn(C)c(C)c1C1CCCN1C(=O)CCNc1ncccn1` (stereo unspecified), the Percent Effect worked out at 6.63% in experiment [1] and 13.4% in experiment [2].

Consider `O=C(CCc1cccs1)N1CCCCC1Cn1cccn1` (stereo unspecified), for which the figures for the Percent Effect in experiment [1] and in experiment [2] were -2.77% and 1.06%, respectively.

As for `CCOc1cccc(C(C)NC(=O)N2CCC(C(N)=O)CC2)c1` (stereo unspecified), the figures for the Percent Effect in experiment [1] and in experiment [2] were -2% and 11.2%, respectively.

In the case of `CC(=O)Nc1cccc(C(=O)Nc2cnc3n2CCCC3)c1`, the results for the Percent Effect in experiment [1] and in experiment [2] were 2.26% and -9.23%, respectively.

As to `CCOC(=O)c1sc2ccsc2c1CNC(=O)C(C)(C)C#N`, the Percent Effect was determined as 0.67% in experiment [1] and 16.1% in experiment [2].

As to `CCn1nnc2c1C(COC)CN(C(=O)Cc1cccs1)C2` (stereo unspecified), the Percent Effect in experiment [1] is -8.15%; in experiment [2], -30.3%.

On to `CC(NC(=O)NCCCN(C)S(C)(=O)=O)c1cccc(Cl)c1` (stereo unspecified), for which the Percent Effect in experiment [1] is 1.12%; in experiment [2], -9.29%.

With `O=C(c1ccc2c(c1)CCCC2)N1CCOCC1c1ncon1` (stereo unspecified), the values for the Percent Effect in experiment [1] and in experiment [2] were -2.09% and 0.194%, respectively.

As for `O=C(C1CCN(c2snc3ccccc23)CC1)N1CCCCCC1`, the Percent Effect was 3.13% in experiment [1] and -32.4% in experiment [2].

In the case of `Cc1ccc(S(=O)(=O)Nc2ccc(=O)n(C)c2)cc1`, the values for the Percent Effect in experiment [1] and in experiment [2] were 26.8% and -7.78%, respectively.

`Cc1nc(C)n(CC2CCCCN2CC(=O)Nc2cccnc2)n1` (stereo unspecified): the Percent Effect in experiment [1] is -1.56%; in experiment [2], 7.21%.

Regarding `Cn1cc(N2CCC3(CCN(Cc4nccs4)C3)C2=O)cn1` (stereo unspecified), the Percent Effect in experiment [1] is -0.749%; in experiment [2], -2.2%.

In the case of `Cc1cccc(CN2CCc3ncnc(N4CCOCC4)c3CC2)n1`, the Percent Effect is -3.01% in experiment [1] and -8.89% in experiment [2].

Consider `Cc1ncc(CNC(=O)N(C)C2CCN(c3ccccc3)C2=O)s1` (stereo unspecified), for which the figures for the Percent Effect in experiment [1] and in experiment [2] were -3.19% and 24.6%, respectively.

On to `Cc1nc(N2CCCC2)ncc1-c1cc(O)nc(N2CCCC2)n1`, for which the Percent Effect is -6.71% in experiment [1] and -0.674% in experiment [2].

Take `Cc1nonc1CC(=O)N1C[C@@H]2CC[C@H](C1)N(Cc1ccccc1)C2=O`: the Percent Effect in experiment [1] turned out to be 1.39%; in experiment [2] it was 2.88%.

Consider `CN(C)C(=O)c1ccc2c(c1)N(C)C(CC(=O)NC(C)(C)CO)CO2` (stereo unspecified), for which the Percent Effect in experiment [1] was 1.87%; in experiment [2], -25.6%.

Consider `CC(C)Oc1cccc(C(O)CNC(=O)CCc2ccncc2)c1` (stereo unspecified), for which the results for the Percent Effect in experiment [1] and in experiment [2] were -1.28% and -21.1%, respectively.

As for `COc1ccc(C(C(=O)O)N2CCCN(C3CCCCC3)CC2)cn1` (stereo unspecified), the Percent Effect came out at 2.16% in experiment [1] and 0.0125% in experiment [2].

For `Cc1csc(N2CCN(CC(=O)Nc3c(C)n[nH]c3C)CC2C)n1` (stereo unspecified), the Percent Effect turned out to be 2.07% in experiment [1] and 17.4% in experiment [2].

For `Cc1cc(C(=O)NCc2ccc(N3CCCC(C(N)=O)C3)cc2)no1` (stereo unspecified), the Percent Effect in experiment [1] is -6.8%; in experiment [2], -3.03%.

With `Cc1ncc(CNCC2CCCN2c2cccnn2)s1` (stereo unspecified), the Percent Effect in experiment [1] was 0.684%; in experiment [2], -14.7%.

Take `CCNc1cc2c(nn1)CCN(C(=O)c1cc3nc(C)ccc3o1)C2`: the Percent Effect is -4.95% in experiment [1] and -51.6% in experiment [2].

Take `COc1ccc(C(=O)Nc2cnn(CC(=O)NC3CCCC3)c2)c(O)c1`: the Percent Effect was 1.25% in experiment [1] and -54.5% in experiment [2].

For `CCc1nnc(CNCC2CCCN2c2cccnn2)o1` (stereo unspecified), the Percent Effect was -1.12% in experiment [1] and -52.3% in experiment [2].

Turning to `CC(C)(NCC(=O)NCCC#N)c1ccc2c(c1)OCCO2`, the Percent Effect in experiment [1] is 11.1%; in experiment [2] it was 14.2%.

As for `Cc1noc(C)c1C(=O)N1CC[C@H]2C[C@@H](c3nccs3)O[C@@H]2C1`, the Percent Effect in experiment [1] worked out at 3.92%; in experiment [2] it was 3.87%.

As to `CN(C)c1ncnc2c1CCN(CC1CCOC1)CC2` (stereo unspecified), the Percent Effect in experiment [1] is -1.82%; in experiment [2] it was -26.9%.

Take `Cc1noc(C)c1CN1CC[C@@H](OCC2CC2)[C@@H](Cc2ccccc2)C1`: the Percent Effect in experiment [1] came to 0.779%; in experiment [2], 16%.

Consider `O=C(NCC(O)c1cccc(F)c1)c1cccnc1O` (stereo unspecified), for which the Percent Effect in experiment [1] is -2.85%; in experiment [2], -19%.

For `O=C(c1ccsc1)N1CCc2c(CNc3ncccn3)n[nH]c2C1`, the Percent Effect in experiment [1] is -0.641%; in experiment [2], -33.5%.
